# High-throughput results deposited in PubChem by National Center for Advancing Translational Sciences (NCATS).
# GPT2 inh: Primary qHTS assay for inhibitors of Glutamate pyruvate transaminase 2 (GPT2); Alanine aminotransferase 2 (Homo sapiens), Q8TD30; Recombinant GPT2, coupled pyruvate oxidase/HRP Amplex Red fluorescence; Potency, µM (doses to about 57.7 µM), without a hit: at the top dose activity change, negative = inhibition, most hits filed as inhibitors; 0.25% of 100,000 active; further: on the % scale 0 is the no-effect control and ±100 the full control effect; nearly all actives have a fitted effect of over 60% in size
#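 Fluorescence of coupled pyruvate oxidase/HRP/Amplex Red system (50uM Amplex, 30 min, dark) reports pyruvate formed by GPT2. Enzyme reaction: 10ng/uL GPT2, 2mM L-alanine, 250uM a-KG, 30 min room temperature, pH 7.5; 50uM AOA control.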
# 3T3 cytotox: Cytotoxic Profiling in NIH 3T3 Cell Line of Diverse Libraries Using Quantitative High-Throughput Screening; NIH 3T3 viability, CellTiter-Glo ATP luminescence, 48-72 h; Potency, µM (series often up to 96.7 µM), inactives show at the highest dose activity change, negative = cytotoxicity, actives largely listed as inhibitors; 4.3% of 94,000 active; further: on the % scale 0 is the no-effect control and ±100 the full control effect; nearly all actives have a fitted effect of over 55% in size
#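 Viability of NIH 3T3 cells after 48 or 72 hr compound treatment at 37 °C was assessed by CellTiter-Glo, with luminescence imaged following a 10 min room-temperature step.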
# hNpr1 antagonist: Natriuretic polypeptide receptor (hNpr1) antagonism - Primary qHTS. Potency, µM (titrated, usually from 46.3 µM), for inactives: top-dose activity change, negative = inhibition, most hits filed as inhibitors. HEK293 hNpr1 GloSensor cGMP, ANP-stimulated luminescence. 1.6% of 76,000 active; calls by dose curve; further: on the % scale 0 is the no-effect control and ±100 the full control effect; nearly all actives have a fitted effect of over 60% in size
# Target sequence (P16066 whole entry, looked up): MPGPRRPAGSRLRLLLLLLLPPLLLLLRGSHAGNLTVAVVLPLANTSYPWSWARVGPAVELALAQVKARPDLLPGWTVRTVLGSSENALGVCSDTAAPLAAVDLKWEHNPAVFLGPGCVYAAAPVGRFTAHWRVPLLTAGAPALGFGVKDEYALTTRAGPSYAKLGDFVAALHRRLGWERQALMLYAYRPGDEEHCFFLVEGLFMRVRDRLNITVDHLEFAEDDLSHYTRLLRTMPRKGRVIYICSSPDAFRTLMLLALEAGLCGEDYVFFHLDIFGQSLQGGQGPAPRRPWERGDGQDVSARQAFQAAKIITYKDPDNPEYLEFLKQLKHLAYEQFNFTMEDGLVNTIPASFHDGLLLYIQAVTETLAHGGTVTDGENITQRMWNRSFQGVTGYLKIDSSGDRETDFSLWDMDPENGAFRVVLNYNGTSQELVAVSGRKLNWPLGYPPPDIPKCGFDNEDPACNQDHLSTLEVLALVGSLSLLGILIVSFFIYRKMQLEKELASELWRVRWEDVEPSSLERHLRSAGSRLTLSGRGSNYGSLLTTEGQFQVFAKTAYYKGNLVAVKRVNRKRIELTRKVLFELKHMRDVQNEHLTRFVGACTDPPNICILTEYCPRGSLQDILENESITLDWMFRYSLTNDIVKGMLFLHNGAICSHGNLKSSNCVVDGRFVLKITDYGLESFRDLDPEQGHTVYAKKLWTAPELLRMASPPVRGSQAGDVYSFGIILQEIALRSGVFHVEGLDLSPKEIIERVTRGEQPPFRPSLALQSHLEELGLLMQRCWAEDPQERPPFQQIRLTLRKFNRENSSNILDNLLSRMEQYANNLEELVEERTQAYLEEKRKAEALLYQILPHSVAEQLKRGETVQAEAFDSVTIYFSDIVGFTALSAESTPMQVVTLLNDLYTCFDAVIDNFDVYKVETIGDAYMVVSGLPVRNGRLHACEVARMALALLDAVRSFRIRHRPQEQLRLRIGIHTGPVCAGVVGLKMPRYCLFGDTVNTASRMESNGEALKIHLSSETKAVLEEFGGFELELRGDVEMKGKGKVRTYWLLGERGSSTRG
#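 HEK293 cells stably expressing human Npr1 and cGMP GloSensor pGS-40F, loaded 2 h with 2% GloSensor reagent, given compound 30 min at room temperature. Luminescence read before and 20 min after 0.1 nM hNppA.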
# FLuc inh: Firefly luciferase inhibition profiling of diverse chemical library using quantitative high-throughput screening; 2.5% of 76,000 active; purified P. pyralis luciferase, luminescence, biochemical; Potency, µM (series often up to 115 µM), usual class: inhibitors; further: on the % scale 0 is the no-effect control and ±100 the full control effect; nearly all actives have a fitted effect of over 65% in size
#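 Purified P. pyralis luciferase (10nM final) in 50mM Tris acetate pH 7.5, 10mM Mg acetate, 0.01% Tween-20, 0.05% BSA with 10uM D-luciferin and 10uM ATP. Compounds titrated qHTS. Luminescence imaged on CCD.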
# HEK cytotox: Cytotoxic Profiling in HEK 293 Cell Line of Diverse Libraries Using Quantitative High-Throughput Screening | Potency, µM (top dose mostly 115 µM), without a hit: at the highest dose activity change, negative = cytotoxicity, usual class: inhibitors | AID 1345083, 2018 | HEK 293 viability, ATP luminescence (CellTiter-Glo), 48-72 h | 6.6% of 94,000 active; further: on the % scale 0 is the no-effect control and ±100 the full control effect; nearly all actives have a fitted effect of over 60% in size
#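 HEK 293 seeded at 250 cells/well receive compound via pintool. After 48 or 72 hr at 37 degree Celsius, 5% CO2 and 95% humidity, CellTiter-Glo is dispensed and luminescence read following 10 min at room temperature.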
# NPR1 antag cnf: Natriuretic polypeptide receptor (hNpr1) antagonism - Confirmation. Potency, µM (top dose mostly 57.6 µM), without a hit: top-dose activity change, negative = inhibition, most hits filed as inhibitors. 76% of 1,400 active. shares compounds with hNpr1 antagonist. HEK293 hNpr1 cGMP GloSensor luminescence, ANP-stimulated; calls by dose curve; further: nearly all actives have a fitted effect of over 70% in size
# NPR2 antag: Natriuretic polypeptide receptor (hNpr2) antagonism - Subtype selectivity assay; shares compounds with hNpr1 antagonist; HEK293 hNpr2 GloSensor cGMP luminescence, CNP-stimulated; Potency, µM (doses to about 57.6 µM), inactives show at the top dose activity change, negative = inhibition, hits mostly inhibitors; 67% of 1,400 active; AID 1347046, 2019; calls by dose curve; further: nearly all actives have a fitted effect of over 70% in size
# FLuc counter: Natriuretic polypeptide receptor (hNpr1) antagonism - Confirmation firefly luciferase (FLuc) inhibition counterscreen. purified FLuc enzyme, luminescence, Km substrate. shares compounds with hNpr1 antagonist. 0.7% of 1,400 active. Potency, µM (highest dose often 57.6 µM), for inactives: at the highest dose activity change, negative = inhibition, most hits filed as inhibitors; further: 0% is about no effect
# GloSensor ctrl: Natriuretic polypeptide receptor (hNpr1) antagonism - Counterscreen GloSensor control cell line | shares compounds with hNpr1 antagonist | HEK293 GloSensor cGMP, SNP-stimulated, luminescence | Potency, µM (top dose mostly 57.6 µM), for inactives: top-dose activity change, negative = inhibition, usual class: inhibitors | 69% of 1,400 active; calls by dose curve; further: on the % scale 0 is the no-effect control and ±100 the full control effect; nearly all actives have a fitted effect of over 70% in size
# * marks the source's active call; other numbers are inactive results; i = inactive; ? = inconclusive; . = no result given; [ ] = dose if it differs, or a comment. Most compounds without a hit are left out; they make up all but 10% or so of the library. Unless noted, the call rests on the fitted dose curve; in most records, active means well fitted curve in the direction sought with a large enough effect; inconclusive means small, poorly fitted or top-dose-only effect, or another doubt; inactive means no such curve, though single readings can be large; an effect the other way counts as inactive or inconclusive. Potency means the concentration at half of the fitted maximal effect.
SMILES,GPT2 inh,3T3 cytotox,hNpr1 antagonist,FLuc inh,HEK cytotox,NPR1 antag cnf,NPR2 antag,FLuc counter,GloSensor ctrl
CC(=O)Nc1ccc(S(=O)(=O)N[C@H]2CO[C@H]3[C@@H]2OC[C@@H]3Nc2nccc(-c3ccco3)n2)cc1,-7%,?,13µM*,i,25µM*,24µM*,24µM*,0%,27µM*
Cc1oc2c(c1C(=O)N1CCN(C3CCCC3)CC1)CN(Cc1cccc(F)c1)CC2,i,-24%,-1%,i,?,.,.,.,.
O=C(CCC1CCN(C(=O)c2ccccc2)CC1)N1CCOCC1,i,4%,-2%,?,7%,.,.,.,.
CC(C)CN1C[C@H](COCc2ccccc2)Oc2ccncc2[S+]1(=O)[O-],i,?,.,.,?,.,.,.,.
O=C(NC1CCCc2c1[nH]c1ccc(Cl)cc21)c1ccncc1 (stereo unspecified),-1%,?,?,i,22µM*,?,-30%,-4%,-27%
COc1ccc(CNC(=O)c2ccc(Cn3ccn4nc5c(c4c3=O)CCCC5)cc2)cc1,i,?,11µM*,i,20µM*,27µM*,27µM*,1%,27µM*
Cc1nn(-c2ccc(C(C)C)cc2)c(C)c1[C@@H]1C=C[C@@H](NC(=O)Nc2ccc(Cl)cc2)C1,2%,?,-19%,i,?,.,.,.,.
O=C(c1cc(-c2cccc(C(F)(F)F)c2)c2nncn2n1)N1CCN(Cc2ccccc2)CC1,i,-11%,.,.,?,.,.,.,.
O=C(NCCc1ccccc1)c1cc2n(n1)CC(c1ccc(Cl)cc1)OC2 (stereo unspecified),3%,?,?,i,?,?,?,-4%,?
CCCc1nc(NCc2nc(Cc3cccs3)no2)c2cnn(C)c2n1,1%,?,13µM*,i,45µM*,22µM*,22µM*,5%,22µM*
CCNC(=O)N1CCOc2ccc(CCC(=O)NC3CCS(=O)(=O)C3)cc2C1 (stereo unspecified),i,i,3%,i,0%,.,.,.,.
COc1ccc(-c2noc(CC3CCN(C(=O)c4ccc(OC)c(OC)c4)CC3)n2)cc1,-3%,?,3.5µM*,i,?,6.9µM*,6.9µM*,0%,5.4µM*
Cc1cccc(CN2CCCC(O)(CN3CCC(C)CC3)C2=O)c1 (stereo unspecified),3%,-10%,2%,i,0%,.,.,.,.
Cc1nn2c(c1-c1ccccc1Oc1ccccc1)N(C(=O)Cc1ccc(O)cc1)CCC2,4%[88.5 µM],79µM*,20µM*,i,89µM*,35µM*,28µM*,1%[86.2 µM],?
CCc1nc2cc(N3CCCC(C(=O)NC4CCCC4)C3)cnc2nc1CC (stereo unspecified),i,-25%,6%,i,13%,.,.,.,.
